Values joined by “and” are separate entries in the source; they are usually repeats but may differ in a detail not shown here. Identical values can stand only once. Inconclusive results are not listed. Active and inactive are the calls of the source. Unless noted, calls come from the whole dose curve; as a rule, active = well fitted curve in the direction sought with a large enough effect; inconclusive = small, poorly fitted or top-dose-only effect, or another doubt; inactive = no such curve, though single readings can be large; an effect the other way counts as inactive or inconclusive.
Tests used:
[1] = target: Cellular tumor antigen p53 (Homo sapiens) (UniProt P04637); assay: Primary qHTS for small molecule compounds that upregulate eGFP-tagged delta133p53alpha (in N-terminal) cells. (AID 2060322); settings: NCI-H358 eGFP-delta133p53alpha fluorescence, 24 h; activation: stronger effect = higher value;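 note: cells pre-induced with doxycycline then dosed without doxycycline; series mostly up to about 56 µM; 0% = DMSO vehicle and 100% = reference activator; nearly all actives have a fitted effect of over 75% in size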
Summary of the method: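 NCI-H358 cells pre-induced 24 h with 10 ng/ml doxycycline for eGFP-delta133p53alpha, plated dox-free and exposed 24 h at 37C to titrated compounds. Fixed, Hoechst-stained; gated GFP peak intensity by laser scanning cytometry, normalized to DMSO (0%) and 57.5 uM 5-azacytidine (100%).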

[2] = target: Cellular tumor antigen p53 (Homo sapiens) (UniProt P04637); assay: Primary qHTS for small molecule compounds that upregulate eGFP-tagged delta133p53alpha (in C-terminal) cells. (AID 2060324);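 note: 0% = DMSO wells and 100% = 57.5 µM 5-azacytidine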
Summary of the method: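 Doxycycline (100 ng/ml, 24 h) first induced the eGFP fusion in NCI-H358 C-terminal-tag cells. Washed-out cells then received titrated compounds for 24 h at 37 °C before paraformaldehyde fixation, Hoechst staining and cytometric GFP quantification.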

[3] = target: Aldehyde dehydrogenase, mitochondrial (Homo sapiens) (UniProt P05091); assay: qHTS for Inhibitors of the Aldehyde Dehydrogenase Family (ALDH2) Validation screens (AID 2061302; active = well fitted inhibition curve with a large enough effect; title and protocol of this record describe different tests;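 note: plate controls were DMSO vehicle for no effect and maximal DPI positive control response for full effect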)
[4] = target: Retinaldehyde dehydrogenase 3 (Homo sapiens) (UniProt P47895); assay: qHTS for Inhibitors of the Aldehyde Dehydrogenase Family (ALDH1A3) Validation screen (AID 2061312); note: % is set by controls: 0 for no effect and ±100 for the full control effect; nearly all actives have a fitted effect of over 45% in size
[5] = BET inhibitor-based combinations targeting novel dependencies in MECOM-rearranged (r) AML: SET-2 cell line (AID 2202231); settings: SET-2 AML cells viability, CellTiter-Glo luminescence, 48 h; viability: stronger effect = lower value, series mostly up to about 46 µM;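 note: plate controls were DMSO treated cells for no effect and wells without cells for full effect; nearly all actives have a fitted effect of over 35% in size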
Summary of the method: (§1)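 Luminescent ATP readout (CellTiter-Glo) after 48 hr drug exposure gives viability. Curves span 11 concentrations and are normalized to DMSO and empty wells. Activity is reported as area under the curve and its Z-transform within each cell line.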

[6] = BET inhibitor-based combinations targeting novel dependencies in MECOM-rearranged (r) AML: OCI-AML3 cell line (AID 2202232); settings: Potency: OCI-AML3 viability; note: nearly all actives have a fitted effect of over 35% in size; note: potency is the fitted concentration of half-maximal effect
Summary of the method: as §1

[7] = BET inhibitor-based combinations targeting novel dependencies in MECOM-rearranged (r) AML: MV-4-11 cell line (AID 2202233); note: nearly all actives have a fitted effect of over 45% in size; note: potency is the fitted concentration of half-maximal effect
Summary of the method: (§2)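 Luminescent ATP readout (CellTiter-Glo, 15 min at room temperature) after 48 hr drug exposure gave viability. Dose-response curves, normalized to DMSO and empty-well controls, were summarized as area under the curve and its mean-centred Z-score.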

[8] = BET inhibitor-based combinations targeting novel dependencies in MECOM-rearranged (r) AML: HNT-34 cell line (AID 2202234);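 note: plate controls were vehicle wells for no effect and cell-free wells for full effect; nearly all actives have a fitted effect of over 35% in size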
Summary of the method: as §2

[9] = BET inhibitor-based combinations targeting novel dependencies in MECOM-rearranged (r) AML: AML-191 cell line (AID 2202236; note: nearly all actives have a fitted effect of over 35% in size; note: potency is the fitted concentration of half-maximal effect)
Summary of the method: as §1

[10] = BET inhibitor-based combinations targeting novel dependencies in MECOM-rearranged (r) AML: AML-194 cell line (AID 2202237;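 note: plate controls were vehicle wells for no effect and wells without cells for full effect; nearly all actives have a fitted effect of over 40% in size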)
Summary of the method: as §1

[11] = BET inhibitor-based combinations targeting novel dependencies in MECOM-rearranged (r) AML: UCSD-AML1 cell line (AID 2202235);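 note: series mostly up to about 46 µM; plate controls were DMSO vehicle wells for no effect and blank wells for full effect; nearly all actives have a fitted effect of over 40% in size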
Summary of the method: as §2

Sequence of Cellular tumor antigen p53 (Homo sapiens) (P04637 whole entry, looked up, the tested form may be a part): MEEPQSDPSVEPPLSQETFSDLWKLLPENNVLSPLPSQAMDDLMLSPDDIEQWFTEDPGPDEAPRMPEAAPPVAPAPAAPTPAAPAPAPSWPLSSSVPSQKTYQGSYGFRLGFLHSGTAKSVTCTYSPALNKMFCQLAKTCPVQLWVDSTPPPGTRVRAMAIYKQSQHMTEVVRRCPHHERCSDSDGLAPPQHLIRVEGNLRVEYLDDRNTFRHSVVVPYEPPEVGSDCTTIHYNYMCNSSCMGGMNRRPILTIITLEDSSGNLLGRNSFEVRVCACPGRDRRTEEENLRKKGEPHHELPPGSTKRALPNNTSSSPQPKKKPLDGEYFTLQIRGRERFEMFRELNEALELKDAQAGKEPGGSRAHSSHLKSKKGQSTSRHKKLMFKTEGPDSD

O=C(O)[C@H]1NCCC[C@H]1C(=O)O
inactive: activation [1] -3.88% | Potency [2] | Potency [3] | Potency [4]

COCCCC/C(=N\OCCN)c1ccc(C(F)(F)F)cc1
inactive: activation [1] -6.69% and 3.07% | Potency [2] | Potency [3] | Potency [4]

C[C@@H](O)[C@H]1C(=O)N2C(C(=O)O)=C(SCCN=CN)C[C@H]12
inactive: activation [1] -25.9% and 4.11% | Potency [2] | Potency [3] | Potency [4]

CN(C(=O)CCCOc1ccc2[nH]c(=O)ccc2c1)C1CCCCC1
inactive: activation [1] -9.21% and -37.7% | Potency [2] | Potency [3] | Potency [4]

Cc1cnc(C(=O)NCCc2ccc(S(=O)(=O)NC(=O)NC3CCCCC3)cc2)cn1
inactive: activation [1] -31.3% and -14.1% and 0.362% | Potency [2] | Potency [3] | Potency [4] | viability [5] 105% | Potency [6] | Potency [7] | Potency [8] | Potency [9] | Potency [10]

CC12CC3CC(C)(C1)CC(N)(C3)C2
inactive: activation [1] -20.9% and 13.4% and -0.343% | Potency [2] | Potency [3] | Potency [4] | viability [5] 110% | Potency [6] | Potency [7] | Potency [8] | Potency [11] | Potency [9]

OC1(c2ccc(Cl)cc2)CCN(Cc2c[nH]c3ccccc23)CC1
inactive: activation [1] -4.41% | Potency [2] | Potency [3] | Potency [4]

O=C1CCC(N2C(=O)c3ccccc3C2=O)C(=O)N1 (centres undefined)
inactive: activation [1] -0.565% and -9.78% and -7.37% | Potency [2] | Potency [3] | Potency [4] | viability [5] 112% | Potency [6] | Potency [7] | Potency [8] | Potency [11] | Potency [9] | Potency [10]

CCOC(=O)C(C)Oc1cccc2c(=O)n(CC(=O)Nc3ccc4c(c3)OCCO4)ccc12 (centres undefined)
active: Potency [6] 3.72 µM | Potency [7] 3.32 µM
inactive: activation [1] -0.568% and 16.2% | Potency [2] | Potency [3] | Potency [4] | viability [5] 114% | Potency [8] | Potency [9] | Potency [10]

O=C(O)C1CCCN(CCC=C(c2ccccc2)c2ccccc2)C1 (centres undefined)
inactive: activation [1] -10.3% | Potency [2] | Potency [3] | Potency [4] | viability [5] 117% | Potency [6] | Potency [7] | Potency [8] | Potency [11] | Potency [9] | Potency [10]

CC(=O)N[C@@H](CS)C(=O)O
inactive: activation [1] 11.9% and -21.2% | Potency [2] | Potency [3] | Potency [4]

CN(C)c1nc(N(C)C)nc(N(C)C)n1
inactive: activation [1] -31.8% and -1.51% and -37.1% | Potency [2] | Potency [3] | Potency [4] | viability [5] 111% | Potency [6] | Potency [7] | Potency [8] | Potency [11] | Potency [9] | Potency [10]

C[C@@H](c1ncncc1F)[C@](O)(Cn1cncn1)c1ccc(F)cc1F
inactive: activation [1] -3.85% and -2.78% | Potency [2] | Potency [3] | Potency [4] | viability [5] 105% | Potency [6] | Potency [7] | Potency [8] | Potency [11] | Potency [9] | Potency [10]

COc1cccc(-c2cc(=O)c3ccccc3o2)c1N
inactive: activation [1] 10.5% and -44.6% | Potency [2] | Potency [3] | Potency [4] | viability [5] 100% | Potency [11]
active: Potency [6] 5.25 µM | Potency [7] 20.9 µM | Potency [9] 14.8 µM

NCCS(=O)(=O)O
inactive: activation [1] -4.87% and 12% | Potency [2] | Potency [3] | Potency [4] | viability [5] 125% | Potency [6] | Potency [7] | Potency [8] | Potency [11] | Potency [9] | Potency [10]

CC(C)C[C@H](NC(=O)[C@@H](O)[C@H](N)Cc1ccccc1)C(=O)O
inactive: activation [1] -10.8% | Potency [2] | Potency [3] | Potency [4] | viability [5] 104% | Potency [6] | Potency [7] | Potency [8] | Potency [11] | Potency [9] | Potency [10]

COc1ccccc1N1CCN(CCCCN2C(=O)c3ccccc3C2=O)CC1
inactive: activation [1] -14.4% | Potency [2] | Potency [3] | Potency [4]

Nc1nnc(-c2cccc(Cl)c2Cl)c(N)n1
inactive: activation [1] 5.86% and 2.46% and -39.9% | Potency [2] | Potency [3] | Potency [4] | viability [5] 116% | Potency [6] | Potency [7] | Potency [8] | Potency [11] | Potency [9] | Potency [10]
